Screening data as filed in PubChem.
Compounds with a hit are over-represented: about 8.1% of the library has one in this group of screens.
KB-V1 cytotox: qHTS assay for MDR1-selective chemotherapeutics: Primary screen using the drug-selected MDR subline cells KB-V1; 400,000 compounds, 3.4% hits; Potency, µM (highest dose often 46.1 µM), hits mostly cytotoxic; KB-V1 MDR cells viability, CellTiter-Glo, 72 h; further: on the % scale 0 is the no-effect control and ±100 the full control effect; nearly all actives have a fitted effect of over 60% in size
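Potencies derive from concentration-effect curves fitted to normalized luminescence (CellTiter-Glo) of KB-V1 cells treated for 72 h at 37 degrees C in phenol-red-free DMEM containing 10% FBS.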
ELG1 DNA repair: qHTS screen for small molecules that inhibit ELG1-dependent DNA repair in human embryonic kidney (HEK293T) cells expressing luciferase-tagged ELG1. AID 504467, 2011. HEK293T ELG1-luciferase reporter, luminescence, 16 h; DNA damage induced by 5-fluorouridine. Potency, µM (series often up to 46.1 µM), inactives show top-dose activity change, negative = inhibition, hits mostly inhibitors. 330,000 compounds, 2.3% hits; further: on the % scale 0 is the no-effect control and ±100 the full control effect; nearly all actives have a fitted effect of over 55% in size
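Quantitative HTS, concentration-response format. 2,000 cells/well co-treated with 5-fluorouridine and compound, 16 hr in 5% CO2 at 37 °C; ONE-Glo luminescence read after 30 min.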
KB-3-1 cytotox: qHTS assay for MDR1-selective chemotherapeutics: Primary screen using the parental adenocarcinoma cell KB-3-1; Potency, µM (doses to about 46.1 µM), usual class: cytotoxic; AID 1347075, 2019; KB-3-1 viability, CellTiter-Glo ATP luminescence, 72 h; 400,000 compounds, 1.4% hits; further: on the % scale 0 is the no-effect control and ±100 the full control effect; nearly all actives have a fitted effect of over 60% in size
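KB-3-1 parental drug-naive adenocarcinoma cells in DMEM/10% FBS, incubated 72 h at 37 C with pin-transferred compounds across a concentration series. Viability by CellTiter-Glo luminescence; concentration-response curves fitted after normalization.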
MCF10A rerep: A quantitative high throughput screen for small molecules that induce DNA re-replication in MCF 10a normal breast cells; MCF 10A DNA re-replication, Hoechst nuclear intensity, 48 h; Potency, µM (top dose mostly 46.1 µM), inactives show at the highest dose activity, positive = re-replication, actives largely listed as activators; 350,000 compounds, 2.9% hits; further: % of control where 0% means no effect; nearly all actives have a fitted effect of over 50% in size
SW480 rereplic: A quantitative high throughput screen for small molecules that induce DNA re-replication in SW480 colon adenocarcinoma cells; SW480 DNA re-replication, Hoechst DNA content imaging, 48 h; Potency, µM (highest dose often 46.1 µM), for the others: at the top dose re-replication activation, actives largely listed as activators; 340,000 compounds, 1.8% hits; AID 624297, 2012; further: % of control where 0% means no effect; nearly all actives have a fitted effect of over 55% in size
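DNA re-replication was detected as more nuclei of elevated Hoechst intensity after 48 hr exposure to compound (23 nL pinned per well of 250 cells).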
* hit, by the source's call; i = inactive; u = inconclusive; x = no result given; [ ] = remark or other dose. The call rests on the fitted dose curve; in most records, active means well fitted curve in the direction sought with a large enough effect; inconclusive means small, poorly fitted or top-dose-only effect, or another doubt; inactive means no such curve, though single readings can be large; an effect the other way counts as inactive or inconclusive. Potency means the concentration at half of the fitted maximal effect.

SMILES | KB-V1 cytotox | ELG1 DNA repair | KB-3-1 cytotox | MCF10A rerep | SW480 rereplic
O=C(Nc1nc2ccccc2s1)c1cnccn1 | i | u | i | 3.3µM* | 15µM*
CCCCC(=O)N1C/C=C\C(c2ccc(OC)cc2)N(Cc2ccc(F)cc2)C(=O)[C@H]1Cc1ccccc1 (some centres not stated) | i | u | u | u | 3.7µM*
O=C(CCSc1ccccc1)Nc1ncccn1 | i | 19% | i | 21µM* | 23%
O=C(NCc1ccc(F)cc1)c1cccc2c1C(=O)c1ccc(Cl)cc1S2(=O)=O | x | 13% | x | x | x
COCc1cc(CN2CCCC(C(=O)Nc3ccc(-c4ccco4)cc3)C2)ccc1OC (configuration not stated) | i | -16% | u | 2% | 23µM*
O=C(Nc1ccccc1)N1CCN(c2cccc(C(F)(F)F)c2)CC1 | u | u | i | -8% | -7%
Cc1nn(Cc2ccccc2)c(Cl)c1C(=O)OCc1nnc(-c2ccc(Cl)cc2)o1 | i | -6% | i | 15% | -5%
O=c1[nH]c(-c2ccccn2)nc2ccccc12 | i | u | u | u | u
CC(C)(C)n1nnnc1C(c1cccs1)N(Cc1ccc(Cl)cc1)CC1CCCO1 (configuration not stated) | i | x | 23µM* | u | 11%
COc1cccc(N2CCN(C(=O)c3cc(-c4ccc(F)cc4)[nH]c3C)CC2)c1 | i | 21µM* | i | u | 0%
CCOc1ccc(S(=O)(=O)Nc2ccc3oc(C)c(C(=O)OCCOC)c3c2)cc1 | u | x | 5.8µM* | x | x
CN1CCN(c2ccccc2NC(=O)c2ccc(OCc3ccccc3)cc2)CC1 | u | u | u | 11% | u
Cc1ccc(SCCNC(=S)Nc2cc(C)ccc2C)cc1 | u | -14% | i | u | 3%
CCN1CCN(C(=O)c2cc(-c3ccc(Cl)s3)nc3ccccc23)CC1 | i | -9% | i | u | 3%
COc1ccccc1NC(=O)Cn1c(SCC(=O)N(C)c2ccccc2)nc2ccccc21 | i | x | i | x | x
COC(=O)c1cc2sc(Cl)cc2n1CC(=O)Nc1ccc(OC)c(OC)c1OC | i | u | i | 26µM* | 18%
CC(C)(O)CN(CCCNC(=S)Nc1ccccc1)C(=S)Nc1ccccc1 | u | x | i | 0% | -1%
CCCCCCc1nnc(NC(=O)OCC)s1 | 16µM* | 12% | i | 7% | -4%
CCN(CC)CCOCCOC(=O)C(CC)(CC)c1ccccc1 (tested in a mixture with another compound) | x | x | x | 30µM* | 1%
CN1CCN(NC(=O)c2ccc(S(=O)(=O)N3CC4(C)CC3CC(C)(C)C4)cc2)CC1 (configuration not stated) | i | u | i | u | 18µM*
C/C=C(/C)C(=O)O[C@H]1[C@@H](O)c2c(ccc3ccc(=O)oc23)OC1(C)C | u | 6% | u | 2% | 2%
Cc1[nH]n(-c2ccccc2)c(=O)c1/C=N/N1C(=O)c2cccc3cccc(c23)C1=O | 7.3µM* | u | u | 14%[9.22 µM] | u
CCNC(=S)Nc1ccc(Cl)c(C(F)(F)F)c1 | 23µM* | -24% | u | u | u
CCOC(=O)Nc1ccc2c(c1)N(C(=O)CCN1CCOCC1)c1ccccc1S2=O (configuration not stated) | u | -16% | u | 10µM* | 5.8µM*
CCOC(=O)c1sc(-c2ccc(OC)cc2)cc1N | i | u | i | u | 18%
SMILES | KB-V1 cytotox | ELG1 DNA repair | KB-3-1 cytotox | MCF10A rerep | SW480 rereplic
Cc1c(NCc2cc(Cl)ccc2O)c(=O)n(-c2ccccc2)n1C | i | -1% | i | 0% | -1%
CCOc1ccc(NC(=S)N(CCc2c(C)[nH]c3ccc(C)cc23)Cc2ccco2)cc1 | i | 16µM* | i | -1% | 13%
CCNC(=O)C1(C)CCN1CCC(=O)c1ccc(C)cc1 (configuration not stated) | i | x | i | x | x
CCOc1ccccc1Nc1nc(-c2ccc(C)cc2)c(CC(=O)O)s1 | i | x | i | x | x
COc1ccccc1CNC(=O)[C@H](C)NC(=O)C1CCN(C(=O)[C@@H](N)CCSC)CC1 | i | 2% | i | 3% | 5%
CCNC(=S)N(CCc1cccc(C)c1)Cc1cc2cc(OC)c(OC)cc2[nH]c1=O | i | 8.2µM* | i | -1% | -7%
CCN(CC)c1ccc2cc(-c3nc(-c4ccc(Cl)cc4Cl)cs3)c(=O)oc2c1 | u | x | i | x | x
COc1ccc(CCCNC(=O)C2Cc3c(-c4cccc(C(C)=O)c4)ccnc3O2)cc1 (configuration not stated) | 21µM* | x | 6.5µM* | x | x
Cc1c(NS(=O)(=O)c2ccc3c(c2)OCCO3)cccc1-c1nc2cccnc2s1 | i | u | u | 1% | 0%
CCc1ccc(N/C(N)=N/c2nc(CSc3ccccn3)cc(=O)[nH]2)cc1 | u | 23µM* | u | u | u
O=C(c1ccc(Cn2c(=O)[nH]c3ccccc3c2=O)cc1)N1CCN(c2ccc(Cl)cc2)CC1 | 21µM* | 23µM* | u | 21% | 17%
O=S(=O)(c1ccccc1Br)N(Cc1ccccc1)CC(O)COCc1ccccc1 (configuration not stated) | i | u | i | u | -8%
CCN(CC(=O)NC1CCS(=O)(=O)C1)c1nc(-c2ccccc2)nc2ccccc12 (configuration not stated) | i | 13µM* | i | 6% | -6%
Nc1nc(-c2ccc(Br)s2)c(Br)s1 | i | u | i | 21µM* | 15%
NCCCC(O)(P(=O)(O)O)P(=O)(O)O | x | x | x | -1% | -10%
CC(C)NC(=O)c1sc2nc(-c3cccs3)cc(-c3cccs3)c2c1N | i | 8% | i | 3.7µM* | u
CCOc1ccc(C2CC(=O)c3c([nH]c(C(=O)OCCOc4ccccc4)c3C)C2)cc1 (configuration not stated) | i | x | i | x | x
